# Screening data: PubChem, National Center for Advancing Translational Sciences (NCATS)
# Hits are enriched below; roughly 12% of the tested compounds scored in any of these assays.
# Sfp inh: qHTS Assay for Inhibitors of Bacillus subtilis Sfp phosphopantetheinyl transferase (PPTase); Biochemical Sfp PPTase activity, qHTS; Potency, µM, actives largely listed as inhibitors; actives 3.5% (n = 310,000); AID 1490, 2009;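 also: the enzyme is Sfp with the accession as filed and its product quenches rhodamine fluorescence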
#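 Buffer: 50 mM Hepes-Na pH 7.6, 10 mM MgCl2, 0.01% Nonidet P-40, 0.01% BSA. Enzyme 15 nM, pre-exposed to compound 15 min; substrates then added and fluorescence change tracked over 30 min.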
# ALDH1A1 inh: qHTS Assay for Inhibitors of Aldehyde Dehydrogenase 1 (ALDH1A1); Aldehyde dehydrogenase 1A1 (Homo sapiens), P00352; Purified ALDH1A1, NADH fluorescence, propionaldehyde substrate; Potency, µM (top dose mostly 75.3 µM), hits mostly inhibitors; actives 7.3% (n = 220,000); active = well fitted inhibition curve with a large enough effect, not every such curve was filed as active; inconclusive = small, poorly fitted or top-dose-only effect, or another doubt; inactive = no such curve, though single readings can be large or run the other way
# Target sequence (P00352 whole entry, looked up): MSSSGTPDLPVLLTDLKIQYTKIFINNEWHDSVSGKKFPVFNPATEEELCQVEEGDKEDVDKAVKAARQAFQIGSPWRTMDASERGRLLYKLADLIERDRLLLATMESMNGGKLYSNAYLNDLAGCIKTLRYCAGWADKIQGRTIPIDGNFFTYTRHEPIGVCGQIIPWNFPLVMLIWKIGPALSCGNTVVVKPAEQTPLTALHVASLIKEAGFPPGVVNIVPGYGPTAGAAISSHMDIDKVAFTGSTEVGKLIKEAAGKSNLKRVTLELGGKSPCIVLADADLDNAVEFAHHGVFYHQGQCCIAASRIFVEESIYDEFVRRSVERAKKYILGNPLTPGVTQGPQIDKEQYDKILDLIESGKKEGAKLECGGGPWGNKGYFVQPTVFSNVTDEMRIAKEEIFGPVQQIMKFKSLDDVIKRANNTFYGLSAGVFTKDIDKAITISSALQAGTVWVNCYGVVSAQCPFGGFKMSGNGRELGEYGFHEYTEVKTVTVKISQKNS
# RORg inh: qHTS for inhibitors of ROR gamma transcriptional activity; Drosophila S2 Gal4-RORgamma UAS-luciferase reporter, 20 h; Potency, µM (top dose mostly 53.6 µM), actives largely listed as inhibitors; actives 5.4% (n = 310,000); also: nearly all actives have a fitted effect of over 60% in size
#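 ROR gamma transcriptional activity was tracked as Gal4-UAS luciferase output in stably transfected Drosophila Schneider cells, with compound added 1 hr before 700 uM copper sulfate induction and a 20 hr ambient-temperature incubation.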
# Gal4-VP16 FLuc: VP16 counterscreen qHTS for inhibitors of ROR gamma transcriptional activity; Potency, µM (titrated, usually from 53.6 µM), most hits filed as inhibitors; AID 2546, 2010; actives 3.5% (n = 310,000); Drosophila S2 Gal4-VP16 UAS-luciferase, luminescence, 20 h;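 also: Gal4-VP16 expression switched on by copper sulfate through the metallothionein promoter; nearly all actives have a fitted effect of over 50% in size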
# PLK1 PBD block: qHTS for Inhibitors of PLK1-PDB (polo-like kinase 1 - polo-box domain): Primary Screen | Serine/threonine-protein kinase PLK1 (Homo sapiens), P53350 | Plk1 PBD binding of FITC phosphopeptide, fluorescence polarization | Potency, µM, actives largely listed as inhibitors | actives 2.8% (n = 360,000); also: series mostly up to about 57 µM; nearly all actives have a fitted effect of over 65% in size
# TbPYK confirm: qHTS of Trypanosoma Brucei Inhibitors: Confirmatory Assay for Cherry-picked Compounds; shares compounds with PLK1 PBD block; recombinant TbPYK, Kinase-Glo ATP luminescence; Potency, µM (doses to about 76.9 µM), hits mostly inhibitors; actives 67% (n = 890); AID 720569, 2013; also: nearly all actives have a fitted effect of over 70% in size
# TbPYK orthogonal: qHTS of Trypanosoma Brucei Inhibitors: Orthogonal Assay for Cherry-picked Compounds; Potency, µM (doses to about 76.9 µM), usual class: inhibitors; AID 720584, 2013; recombinant TbPYK, ADP-Glo luminescence, 60 min; shares compounds with PLK1 PBD block; actives 62% (n = 890); also: nearly all actives have a fitted effect of over 75% in size
# Hits are given with their value; . = inactive; ? = inconclusive; / = not tested or not shown; [ ] = remark or other dose. Unless noted, calls follow the shape of the dose curve; as a rule, active = well fitted curve in the direction sought with a large enough effect; inconclusive = small, poorly fitted or top-dose-only effect, or another doubt; inactive = no such curve, though single readings can be large; an effect the other way counts as inactive or inconclusive.
SMILES,Sfp inh,ALDH1A1 inh,RORg inh,Gal4-VP16 FLuc,PLK1 PBD block,TbPYK confirm,TbPYK orthogonal
C=CCNC(=S)NNC(=O)c1cccn(Cc2ccc(Cl)cc2Cl)c1=O,.,?,.,.,.,0.891µM,2.82µM
O=C1CCCC2=C1C(c1ccc(O)c(O)c1)c1c(ccc3ncccc13)N2 (stereo not given),7.94µM,?,.,.,?,0.112µM,1.58µM
CCCCC(=O)N(C)c1c(CC)nc2c(OCC=C(C)C)cccn12,/,/,/,/,.,/,/
N[C@@H](CCCCO)C(=O)O,/,.[13.5 µM],/,/,/,/,/
C[C@@H]1CN([C@H](C)CO)C(=O)c2cc(Br)cnc2O[C@H]1CN(C)C,/,/,/,/,.,/,/
Cn1c(=S)[nH]c2scc(-c3cccs3)c2c1=O,?,22.4µM,0.794µM,5.01µM,?,11.2µM,14.1µM
NCCSC[C@H](N)C(=O)O,/,.[13.5 µM],/,/,/,/,/
O=C1OC(c2ccc3ccccc3c2O)(c2ccc3ccccc3c2O)c2ccccc21,/,/,/,/,4.74µM,12.6µM,12.6µM
O=S1(=O)C=C(Sc2nnc(-c3ccccc3)o2)c2ccccc21,16µM,22µM,1.8µM,3.2µM,1.9µM,20µM,22µM
CCN(C(=O)COC(=O)c1cccc(-n2cnnn2)c1)C1CCCCC1,.,.,.,.,.,/,/
Oc1ccc(Nc2nc(-c3ccc4ccccc4c3)cs2)cc1,.,?,.,.,/,/,/
COc1ccccc1-c1cc2nc(C)c(CCC(=O)NCc3ccc(F)cc3)c(C)n2n1,.,/,.,.,.,/,/
Cc1ccc(CN(C)C(=O)c2cc(COc3cccc(C(F)(F)F)c3)on2)o1,20µM,/,.,.,?,13µM,11µM
CC1=CC(=O)C(Sc2ccc(C)cc2)=CC1=O,/,/,/,/,0.84µM,1.3µM,2.5µM
CC1(C)Cc2c(C#N)c(N)sc(=S)c2CS1,16µM,7.1µM,?,.,8.4µM,?,?
C=CCn1c(N2CCCC2)nc2c1c(=O)[nH]c(=O)n2C,.,.,.,.,.,/,/
Cc1cccc(-c2cccc3nccn23)c1,/,/,/,/,.,/,/
Cc1ccc(CN2CCN(/N=C/c3ccc(O)c(O)c3)CC2)cc1,.,/,?,?,?,14.1µM,15.8µM
CC(C)c1ccc(C2CC(=O)N3CN(Cc4ccco4)CSC3=C2C#N)cc1 (stereo not given),2.2µM,14µM,.,.,27µM,0.14µM,0.45µM
CCCn1c2ccccc2c2nnc(SC(CC)C(=O)Nc3cc(C)on3)nc21 (stereo not given),.,?,.,.,.,/,/
COc1cccc(Nc2ncc3nc(-c4cc(F)cc(F)c4)c(=O)n(C4CC4)c3n2)c1,.,.,.,.,/,/,/
CC(NC(=O)c1ccccc1F)C12CC3CC(CC(C3)C1)C2 (stereo not given),/,/,/,/,.,/,/
O=C(O)C1CCc2sc3[nH]c(=S)n(-c4ccccc4)c(=O)c3c21 (stereo not given),25µM,/,.,.,?,2µM,3.2µM
Cc1nnc(N(C)C(=O)c2cnccn2)s1,.,.,.,.,.,/,/
CCN(CC)C(=S)Sc1c(-c2ccccc2)c2cc(Cl)ccc2[nH]c1=O,16µM,?,8.9µM,7.9µM,?,?,14µM
SMILES,Sfp inh,ALDH1A1 inh,RORg inh,Gal4-VP16 FLuc,PLK1 PBD block,TbPYK confirm,TbPYK orthogonal
Cc1cccc(NS(=O)(=O)c2ccc3oc(=O)ccc3c2)c1C,.,/,?,.,.,/,/
Nc1[nH]c(C(=O)c2ccccc2)c(-c2ccc(C(F)(F)F)cc2)c1C(=O)NCc1ccc(Cl)cc1Cl,/,/,/,/,.,/,/
Cc1ccc2nc(-c3ccccn3)c(N)n2c1,/,/,/,/,.,28µM,.
Cc1nn2c(N)c(C#N)cnc2c1-c1ccccc1,.,.,?,?,.,/,/
NC(=O)CSc1nnc(-c2ccccn2)n1Cc1ccco1,.,/,.,.,.,/,/
Cc1ccc(-c2cc(C(=O)N3CC(C)CC(C)C3)c3ccccc3n2)o1 (stereo not given),22µM,/,.,.,24µM,25µM,35µM
CC(=O)N1CC2(CC2)CC1c1ccccc1 (stereo not given),.,.,.,.,/,/,/
Clc1ccc(N=c2ssnc2Cl)cc1,3.98µM,1.12µM,?,11.2µM,1.89µM,7.94µM,10µM
CCC(CC)C(=O)Nc1cccc(C(=O)NCc2ccco2)c1,.,.,.,.,.,.,.
CCC(=O)N1CCCc2cc(S(=O)(=O)N3CCCc4ccccc43)ccc21,.,18µM,.,.,.,16µM,32µM
COC(=O)c1ccc(-c2nc3ccccc3[nH]2)cc1,.,?,.,?,.,/,/
